Compound activity (PubChem BioAssay)
This is a sample that favours compounds with a hit; in the whole collection about 10% have one here.
HEK cytotox – HEK 293 cell cytotoxicity; 94,000 compounds, 6.6% hits; HEK 293 viability, ATP luminescence (CellTiter-Glo), 48-72 h; Potency, µM (series often up to 115 µM), for the others: at the highest dose activity change, negative = cytotoxicity, hits mostly inhibitors; AID 1345083; note: nearly all actives have a fitted effect of over 60% in size
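HEK 293 cells seeded at 250 cells/well were exposed to compound for 48 or 72 hr at 37 degree Celsius. Viability taken as ATP content by CellTiter-Glo luminescence.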
GPT2 inh – GPT2 alanine aminotransferase inhibition; Q8TD30; Recombinant GPT2, coupled pyruvate oxidase/HRP Amplex Red fluorescence; Potency, µM (doses to about 57.7 µM), for the others: at the top dose activity change, negative = inhibition, usual class: inhibitors; 100,000 compounds, 0.25% hits; note: nearly all actives have a fitted effect of over 60% in size
Target sequence (Q8TD30 whole entry, looked up): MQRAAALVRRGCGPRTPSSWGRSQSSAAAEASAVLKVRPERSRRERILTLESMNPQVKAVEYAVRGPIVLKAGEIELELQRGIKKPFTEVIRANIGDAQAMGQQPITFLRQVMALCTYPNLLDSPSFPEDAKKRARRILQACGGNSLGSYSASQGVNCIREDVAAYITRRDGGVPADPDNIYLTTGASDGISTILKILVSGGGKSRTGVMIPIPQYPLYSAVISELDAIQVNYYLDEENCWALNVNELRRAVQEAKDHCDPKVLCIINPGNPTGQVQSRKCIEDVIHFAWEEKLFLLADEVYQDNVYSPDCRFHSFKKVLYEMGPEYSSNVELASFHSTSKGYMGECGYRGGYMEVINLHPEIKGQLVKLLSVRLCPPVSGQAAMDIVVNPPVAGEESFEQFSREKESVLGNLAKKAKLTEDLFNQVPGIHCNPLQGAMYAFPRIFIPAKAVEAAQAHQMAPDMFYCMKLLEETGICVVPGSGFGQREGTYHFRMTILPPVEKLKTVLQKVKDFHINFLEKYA
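GPT2 10ng/uL, a-KG 250uM, L-Ala 2mM, HEPES pH7.5 + 0.0001% Tween; 30 min RT. Then Amplex mix (PO/HRP/ThPP), 30 min RT dark, fluorescence. AOA 50uM used as positive control.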
3T3 cytotox – cytotoxic compounds in NIH 3T3 cells | Potency, µM (highest dose often 96.7 µM), without a hit: at the highest dose activity change, negative = cytotoxicity, hits mostly inhibitors | 94,000 compounds, 4.3% hits | NIH 3T3 viability, CellTiter-Glo ATP luminescence, 48-72 h; note: nearly all actives have a fitted effect of over 55% in size
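Viability of NIH 3T3 cells after 48 or 72 hr compound treatment at 37 °C was assessed by CellTiter-Glo, with luminescence imaged following a 10 min room-temperature step.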
FLuc inh – inhibitors of firefly (Photinus pyralis) luciferase | P08659 | purified P. pyralis luciferase, luminescence, biochemical | Potency, µM (titrated, usually from 115 µM), hits mostly inhibitors | 76,000 compounds, 2.5% hits | AID 1347043; note: nearly all actives have a fitted effect of over 65% in size
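Luminescence read by CCD imaging after purified firefly luciferase (10nM final) was added to substrate buffer holding 10uM D-luciferin and 10uM ATP, pH 7.5, pre-dosed with compound.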
NPR1 antag – antagonists of human natriuretic peptide receptor Npr1; P16066; HEK293 hNpr1 GloSensor cGMP, ANP-stimulated luminescence; Potency, µM (titrated, usually from 46.3 µM), for inactives: at the top dose activity change, negative = inhibition, hits mostly inhibitors; 76,000 compounds, 1.6% hits; calls by dose curve; note: nearly all actives have a fitted effect of over 60% in size
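HEK293 cells stably expressing human Npr1 and cGMP GloSensor pGS-40F, loaded 2 h with 2% GloSensor reagent, given compound 30 min at room temperature. Luminescence read before and 20 min after 0.1 nM hNppA.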
Starred values were filed as active, the others as inactive; [ ] = dose if it differs, or a comment. Unless noted, calls come from the whole dose curve; as a rule, active = well fitted curve in the direction sought with a large enough effect; inconclusive = small, poorly fitted or top-dose-only effect, or another doubt; inactive = no such curve, though single readings can be large; an effect the other way counts as inactive or inconclusive. % is set by controls: 0 for no effect and ±100 for the full control effect; potency is the fitted concentration of half-maximal effect.

What do the screens show for `COc1ccc(CN2CCOc3nc(-c4cccc(NC(C)=O)c4)ncc3C2=O)cc1`?
HEK cytotox: 100µM*; GPT2 inh: -1%[88.5 µM]; 3T3 cytotox: inconclusive; FLuc inh: inactive; NPR1 antag: -20%[70.6 µM]

Results for Cc1ccc(-c2nc(C(=O)N3CCN(c4ccc(Cl)cc4)CC3)no2)cc1 ?
HEK cytotox: -1%; GPT2 inh: inactive; 3T3 cytotox: -11%; FLuc inh: inconclusive; NPR1 antag: inconclusive

What do the screens show for `Cc1cccc(N2CCN(C(=O)c3noc(-c4ccc5c(c4)OCO5)n3)CC2)c1`?
HEK cytotox: inconclusive; GPT2 inh: -2%; 3T3 cytotox: inconclusive; FLuc inh: 22µM*; NPR1 antag: -1%

Results for CC1(c2ccccc2)N(Cc2ccccc2)C(=O)OC12CCN(C(=O)Cc1ccc(O)cc1)CC2 (stereo unspecified) ?
HEK cytotox: inconclusive; GPT2 inh: 3%; 3T3 cytotox: 6.3µM*; FLuc inh: inactive; NPR1 antag: -17%

What do the screens show for `Cn1ccnc1CN1C[C@@H](F)[C@@H](OCc2nc3ccc(C(F)(F)F)cc3[nH]2)C1`?
HEK cytotox: -12%[172 µM]; GPT2 inh: -16%[88.5 µM]; 3T3 cytotox: -2%[138 µM]; FLuc inh: inactive; NPR1 antag: -1%[70.6 µM]

How did C#CCNC(=O)C1CCCCN1Cc1ccc(-c2ccsc2)cc1 (stereo unspecified) do in these assays?
HEK cytotox: 40µM*; GPT2 inh: -4%; 3T3 cytotox: -39%

What do the screens show for `COc1ccc(NC(=O)C2=NO[C@@H]3CN(CCc4ccccc4)C[C@H]23)cn1`?
HEK cytotox: 100µM*; GPT2 inh: inactive; 3T3 cytotox: -23%[138 µM]; FLuc inh: inactive; NPR1 antag: 1%[70.6 µM]

How did Cc1ccc(-c2ccccc2CN2CCN(C(=O)C3CC3)CC2)cc1Cl do in these assays?
HEK cytotox: inconclusive; GPT2 inh: -16%; 3T3 cytotox: inconclusive

Results for COc1ncccc1-c1n[nH]c2c1CC(=O)N(Cc1ccccc1)C2 ?
HEK cytotox: -20%[172 µM]; GPT2 inh: inactive; 3T3 cytotox: 25µM*; FLuc inh: inactive; NPR1 antag: -8%[70.6 µM]

What do the screens show for `CN(Cc1ccccc1)C(=O)c1ccc2c(c1)NC(C)(COc1ccccc1)CO2` (stereo unspecified)?
HEK cytotox: 71µM*; GPT2 inh: inconclusive; 3T3 cytotox: 50µM*; FLuc inh: inactive; NPR1 antag: -10%[70.6 µM]

What do the screens show for `O=C(Nc1cccc(-c2ccc(N3CCCC3)nn2)c1)Nc1c(F)cccc1F`?
HEK cytotox: inconclusive; GPT2 inh: -25%; 3T3 cytotox: inconclusive; FLuc inh: 14µM*; NPR1 antag: -17%

Results for COc1ccc(-c2cc(N3CCCN(C(=O)c4ccc(C)c(C)c4)CC3)n[nH]2)cc1 ?
HEK cytotox: 45µM*; GPT2 inh: inconclusive; 3T3 cytotox: inconclusive; FLuc inh: inactive; NPR1 antag: 0%

How did O=C(Cc1n[nH]c(=O)c2ccccc12)NC1CCCc2c1[nH]c1c(Cl)cccc21 (stereo unspecified) do in these assays?
HEK cytotox: -115%; GPT2 inh: 2%; 3T3 cytotox: inconclusive; FLuc inh: inactive; NPR1 antag: -27%

What do the screens show for `NC(=O)C(=O)N1CCN2C(=O)c3cc(-c4ccc(Cl)cc4)ccc3NC(=O)[C@@H]2C1`?
HEK cytotox: inconclusive; GPT2 inh: -6%[88.5 µM]; 3T3 cytotox: inconclusive; FLuc inh: inactive; NPR1 antag: -1%[70.6 µM]

Results for CCc1ccc(CN2CCCC3(Cc4ccccc4CNC3=O)C2)s1 (stereo unspecified) ?
HEK cytotox: inconclusive; GPT2 inh: inactive; 3T3 cytotox: -20%

How did O=C(c1ccc2nc(-c3ccncc3)oc2c1)N1CCCCC1 do in these assays?
HEK cytotox: inconclusive; GPT2 inh: inactive; 3T3 cytotox: inconclusive

How did CCN1c2cc(C(=O)Nc3ccccc3F)ccc2C(=O)N2CCCC21 (stereo unspecified) do in these assays?
HEK cytotox: inconclusive; GPT2 inh: inactive; 3T3 cytotox: -24%; FLuc inh: inconclusive; NPR1 antag: 4%

How did COc1cccc([S+](=O)([O-])NC[C@@H]2CC[C@H]3C[C@@H]2C3(C)C)c1 do in these assays?
HEK cytotox: 100µM*; GPT2 inh: -10%[88.5 µM]; 3T3 cytotox: inconclusive; FLuc inh: inactive; NPR1 antag: 9%[70.6 µM]

How did O=C(CCCc1cn[nH]c1)N1CCCC(CCc2c(F)cccc2F)C1 (stereo unspecified) do in these assays?
HEK cytotox: 50µM*; GPT2 inh: inactive; 3T3 cytotox: inconclusive; FLuc inh: inactive; NPR1 antag: -21%

Results for Cc1ccc(-n2c(C3CCN(C(=O)c4ccc(F)c(Cl)c4)CC3)n[nH]c2=O)cc1 ?
HEK cytotox: -2%; GPT2 inh: 2%; 3T3 cytotox: 13µM*; FLuc inh: inactive; NPR1 antag: -8%

What do the screens show for `O=C(c1cccs1)N1CCCn2cc(-c3ccc4c(c3)OCO4)nc21`?
HEK cytotox: inconclusive; GPT2 inh: -5%; 3T3 cytotox: inactive; FLuc inh: 40µM*; NPR1 antag: 3%

Results for CCOc1ccc(CC(=O)N2CCC3(CC2)N=C(c2ccc(Cl)cc2)NO3)cc1 ?
HEK cytotox: inconclusive; GPT2 inh: 0%; 3T3 cytotox: inconclusive; FLuc inh: inactive; NPR1 antag: inconclusive

Results for Cc1noc(-c2ccccc2Cl)c1C(=O)NCCCc1ccccc1 ?
HEK cytotox: 45µM*; GPT2 inh: 2%; 3T3 cytotox: inconclusive; FLuc inh: inactive; NPR1 antag: 0%

Results for CCc1ccccc1NC(=O)CN(C)C(=O)C1CCN(c2cnn(Cc3ccccc3)c(=O)c2)C1 (stereo unspecified) ?
HEK cytotox: inconclusive; GPT2 inh: inactive; 3T3 cytotox: -21%; FLuc inh: inactive; NPR1 antag: -10%

What do the screens show for `COc1ccc(CN(C)C2CCCc3ccccc32)cc1` (stereo unspecified)?
HEK cytotox: inconclusive; GPT2 inh: 2%[88.5 µM]; 3T3 cytotox: inconclusive; FLuc inh: inactive; NPR1 antag: -4%[70.6 µM]

How did COc1ccc(OC)c(C2CCN(c3ncncn3)C2)c1 (stereo unspecified) do in these assays?
HEK cytotox: inconclusive; GPT2 inh: -13%[11.5 µM]; 3T3 cytotox: inconclusive; FLuc inh: inactive; NPR1 antag: 4%

Results for CNC(=O)[C@H]1C[C@H](Oc2ccccc2)CN1Cc1cccn1C ?
HEK cytotox: inconclusive; GPT2 inh: inactive; 3T3 cytotox: 4%; FLuc inh: inactive; NPR1 antag: -16%
